Results on eleven molecules are retold here after PubChem BioAssay AID2111 (National Center for Advancing Translational Sciences (NCATS), 2009).

Activity calls are given as the source filed them. Calls follow the shape of the dose curve; as a rule, active = well fitted curve in either direction with a large enough effect; inconclusive = small, poorly fitted or top-dose-only effect; inactive = no such curve, though single readings can be large or run the other way.

The target in the assay is Lysosomal alpha-glucosidase (Homo sapiens) (UniProt P10253). Description: Confirmation of Inhibitors and Activators of Human alpha-Glucosidase From Spleen Homogenate Using an Alternate Red Fluorescent Susbtrate. To be noted: resorufin-glucoside fluorescence; series mostly up to 62.8 µM. An excerpt:
NIH Chemical Genomics Center [NCGC] NIH Molecular Libraries Probe Production centers Network [MLPCN] MLPCN Grant: 1R03MH084841-01 Assay Submitter (PI): Wei Zheng NCGC Assay Overview: Alpha-glucosidase is responsible for hydrolysis of terminal, non-reducing 1,4-linked alpha-D-glucose residues with release of alpha-D-glucose. It is a lysosomal hydrolase that is required for the degradation of a small percentage (1-3%) of cellular glycogen in human. Deficiency of this enzyme results in glycogen-storage disease type II (GSDII), also referred to as Pompe disease, an autosomal recessive disorder. Structurally normal glycogen is accumulated in lysosomes and cytoplasm in affected patients, primarily in muscle tissues. Excessive glycogen storage within lysosomes may interrupt normal functioning of other organelles and leads to cellular injury. In turn, this leads to enlargement and dysfunction of the entire organ involved (eg, cardiomyopathy and muscle weakness). It has reported that the improper folding and trafficking of alpha-glucosidase resultinged from the genetic mutations may account for a significant number of Pomrope patients. […] We optimized this alpha-glucosidase assay in 1536-well plate format for identifying the novel small molecule inhibitors with the structures other than the sugar analogs in order to develop the new pharmacological chaperones. In particular, this assay is directed towards discovering compounds active in a more natural setting, tissue homogenate, that may have been missed by screens of the purified enzyme under more stringent conditions. This assay attempted to confirm hits from the primary screening using an alternate fluor than the primary screen used.
NCGC Assay Protocol Summary: This is a fluorogenic enzyme assay with Resorufin-alpha-D-glucopyranoside as the substrate and human spleen homogenate containing alpha-glucosidase as the enzyme preparation. Upon hydrolysis of this fluorogenic substrate, the resulting product, resorufin (which excites at 573 nm and emits at 610 nm) can be detected by a fluorescence plate reader. Data were normalized to the controls for basal activity (without enzyme) and 100% activity (with enzyme). The AC50 values were determined from concentration-response data modeled with the standard Hill equation. Assay buffer: 50 mM citric acid (titrated with potassium phosphate to pH 5.0), 0.01% Tween-20 (pH 5.0 is an optimal condition for this enzyme assay) 1536-well assay protocol for the alpha-glucosidase from human spleen homogenate: (1) Add 2 ul/well spleen homogenate (1 ug) (2) Add 23 nL compounds in DMSO solution. The final titration was 0.5 nM to 58 uM. (3) Add 2 ul of substrate (1 mM final) (4) Incubate at 37 C for 40 min (5) Add 2 ul stop solution (1M NaOH and 1M Glycine mixture, pH 10) (6) Detect the assay plate in a ViewLux plate reader (PerkinElmer) with […]. Keywords: Alpha-glucosidase, Pompe Disease, pharmacological chaperone, chaperone therapy, high throughput screening, alpha-glucosidase inhibitor, MLSMR, MLSCN, NIH Roadmap, qHTS and NCGC
On to `CCCN1CNc2c(c(=O)[nH]c(=S)n2CCc2cc(OC)ccc2OC)C1`, for which the Potency was 12.6 µM (active).

In the case of `CC(=O)c1ccc(N2CCN(S(=O)(=O)c3ccc4c(c3)oc(=O)n4C)CC2)cc1`, the Potency entry is “inactive”. Next, `COc1ccc(CCn2c3c(c(=O)[nH]c2=S)CN(c2ccccc2)CN3)cc1OC`: 25.1 µM (active). Next, `O=C1Cc2cc(S(=O)(=O)N3CCN(c4cccc(C(F)(F)F)c4)CC3)ccc2N1`: 8.41 µM [inhibitor] (active); `CCCN1CNc2c(c(=O)[nH]c(=S)n2CCc2ccc(Cl)cc2Cl)C1`: 7.94 µM (active).

Regarding `CC(=O)N1CCN(S(=O)(=O)c2ccc3c(c2)CC(=O)N3)CC1`, the Potency was 14.9 µM [inhibitor] (active). Next, `COC(=O)c1ccc(N2CCN(S(=O)(=O)c3ccc4c(c3)CC(=O)N4)CC2)cc1`: 1.16 µM [inhibitor] (active); `CCCN1CNc2c(c(=O)[nH]c(=S)n2CCc2c(C)cccc2C)C1`: 2.82 µM (active); `Cc1ccc(N2CCN(S(=O)(=O)c3ccc4c(c3)CC(=O)N4)CC2)cc1`: “inactive”.

In the case of `CCCN1CNc2c(c(=O)[nH]c(=S)n2CCc2ccc(C)cc2)C1`, the Potency was 14.1 µM (active). In the case of `CC(=O)Nc1ccc(S(=O)(=O)N2CCN(c3ccc(C(C)=O)cc3)CC2)cc1`, the Potency result was “inactive”.
